From PubChem BioAssay
Only some compounds are listed: those with a hit (about 2.4% of all), similar ones and a draw of the others.
CHO-K1 Ca ag – nonselective activator or artifact in parental CHO-K1 cells; Fluo-8 calcium fluorescence; scaled to maximal ATP response, vehicle zero; activation, % at 3 µM; 360,000 tested, 0.48% active; AID 602248; in the data active = activation above about 15%;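 also: untransfected CHO-K1 host cells lacking M1 receptor as counterscreen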
CHRM1 agonist – human M1 muscarinic receptor agonism. CHO-K1 hM1, Fluo-8 calcium fluorescence, agonist mode; 0% DMSO, 100% acetylcholine EC100. 360,000 tested, 0.33% active. AID 588814. P11229. activation, % at 3 µM;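 active = activation above the run's mean compound activation plus 3 SD, cut at about 16% in these data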;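 also: peak over basal fluorescence ratio within a 140 s kinetic read after compound addition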
Target sequence (P11229 whole entry, looked up): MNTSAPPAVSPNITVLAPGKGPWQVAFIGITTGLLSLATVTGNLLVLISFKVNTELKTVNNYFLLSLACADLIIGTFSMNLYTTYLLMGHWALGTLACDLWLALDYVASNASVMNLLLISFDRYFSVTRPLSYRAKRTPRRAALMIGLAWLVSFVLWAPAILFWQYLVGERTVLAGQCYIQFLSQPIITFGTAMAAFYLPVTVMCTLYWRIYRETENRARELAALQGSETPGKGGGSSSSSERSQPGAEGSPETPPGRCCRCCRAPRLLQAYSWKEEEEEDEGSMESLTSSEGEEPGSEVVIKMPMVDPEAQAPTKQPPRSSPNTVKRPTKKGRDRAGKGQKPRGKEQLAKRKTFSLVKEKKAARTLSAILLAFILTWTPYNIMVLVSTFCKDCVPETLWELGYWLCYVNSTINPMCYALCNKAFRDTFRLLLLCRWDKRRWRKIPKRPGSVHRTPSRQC
CHO-K1 Ca PAM – counter-screen for M1 PAMs: effect in parental CHO-K1 cells. AID 602247. activation, % at 3 µM. ATP EC20, Fluo-8 calcium fluorescence; 0% at ATP EC20, 100% at ATP max. 360,000 tested, 0.02% active;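 active = activation above the run cutoff, the mean activation of all test compounds plus 3 SD, cut at about 40% in these data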;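 also: peak over basal fluorescence ratio in a 140 s read after ATP addition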
CHRM1 PAM – positive allosteric modulators of human M1 muscarinic receptor. P11229. CHO-K1 hM1, Fluo-8 calcium fluorescence, ACh EC20; 0% = ACh EC20, 100% = maximal ACh. 360,000 tested, 0.088% active. activation, % at 3 µM; in the data active = activation above about 19%, passing the limit was not always enough
M1 antag – antagonists of human M1 muscarinic receptor; CHO-K1 hM1, Fluo-8 calcium fluorescence, ACh EC80 antagonist; inhibition, % at 3 µM; P11229; 360,000 tested, 1.3% active;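 active = percent inhibition above its own plate's cutoff, namely the mean of that plate's compound wells plus 3 SD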;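 also: peak over basal fluorescence ratio during 140 s after agonist addition; 0% = ACh EC80 plus DMSO and 100% = DMSO alone without agonist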
CHO-K1 Ca antag – M1 antagonist counterscreen hit in parental CHO-K1 cells. 360,000 tested, 0.6% active. AID 602250. ATP-induced calcium, Fluo-8 fluorescence. inhibition, % at 3 µM;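 active = inhibition above a per-plate cutoff, the plate's mean sample inhibition plus 3 SD, cut at about 24% in these data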;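 also: 0% = DMSO plus EC80 ATP and 100% = DMSO alone without ATP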
Numbers without * were called inactive; nt = no result shown.

SMILES | CHO-K1 Ca ag | CHRM1 agonist | CHO-K1 Ca PAM | CHRM1 PAM | M1 antag | CHO-K1 Ca antag
CCOc1ccc(C(=O)NNC(=O)CCNC(=O)c2ccco2)cc1OC | 1 | -2 | 2 | 4 | -9 | -12
CCCCC(=O)Nc1ccc(C(=O)Nc2nc(CC(=O)OCC)cs2)cc1 | 21* | 2 | 17 | 0 | 7 | 2
Cc1ccc(CSc2nnc(CNc3ccc(F)cc3)o2)cc1 | 12 | -10 | 18 | 7 | -2 | -9
O=C(COc1ccccc1Cl)NCCNC(=O)c1ccco1 | 0 | -1 | 27 | 10 | -7 | -24
O=C(CNC(=O)c1ccc(S(=O)(=O)N2CCCC2)cc1)N/N=C/c1ccc(Cl)cc1 | 0 | -8 | 6 | 1 | -6 | 6
O=C(CNC(=O)c1cc(S(=O)(=O)N2CCCCC2)ccc1N1CCOCC1)Nc1ccc(F)c(F)c1 | 0 | -2 | 5 | -7 | 18 | 6
Cc1ccc(C(=O)N(CC(C)C)c2nc3ccccc3s2)o1 | 1 | -3 | 11 | 1 | -7 | -17
C=CCn1c2ccccc2c2nnc(SCCN3CCCCC3)nc21 | 0 | -10 | 18 | -29 | 53* | -19
CCN(CC)S(=O)(=O)c1ccc(N2Cc3ccccc3C2=N)cc1 | 5 | -3 | 8 | -9 | 30* | -2
CC1=C(C(=O)N(C)C)CC(CC(=O)NCCCCc2ccccc2)C(=O)N1CCCN1CCCC1=O (stereo not given) | 1 | 5 | 20 | 27* | -23 | -19
COC(=O)CCC(C)N1CCC(Oc2ccc(C(=O)NCc3ccccn3)cc2)CC1 (stereo not given) | 0 | -3 | -2 | 3 | 1 | -7
CCOC(=O)CSC1=NC(=O)CS1 | 1 | -3 | 13 | 9 | -10 | -11
CCOC(=O)C1CCCN(C(=O)COc2ccccc2O)C1 (stereo not given) | 0 | 74* | 18 | -23 | 62* | -11
CCC[C@@H](CN1CCC[C@H]1CN1C(N)=NC[C@@H]1Cc1ccccc1)N1C[C@@H]([C@H](C)CC)N(CCc2ccc(Cl)c(Cl)c2)C1=N | 0 | -10 | -11 | -30 | 36 | 2
COc1cc(/C=N/NC(=O)c2ccccn2)ccc1OC(=O)c1ccccc1Br | 3 | -3 | -7 | -11 | 19 | 27*
O=C(Nc1cccc(Cl)c1)OCCOCCOC(=O)Nc1cccc(Cl)c1 | 1 | -2 | 5 | -5 | 5 | -11
C(=C\c1ccccc1)/CN1CCN(C(CCc2ccccc2)c2nnnn2C2CCCCC2)CC1 (stereo not given) | 0 | -5 | 6 | -8 | -9 | -12
Cc1ccccc1C(=O)NNC(=S)NC(=O)c1ccccc1 | 55* | 63* | -13 | -18 | 13 | 5
CC(C)(C)Cc1c(-c2ccc(F)cc2)nc2ccc(Cl)cn12 | 1 | -6 | 22 | -14 | 15 | -19
CC(C)C[C@H]1CNC(=S)N1CC1CCN(CCC23CC4CC(CC(C4)C2)C3)CC1 | 1 | -10 | 24 | -31 | 88* | -18
COc1cccc(CN(C)CC(=O)NC(=O)NCc2ccco2)c1 | 0 | -4 | -1 | 3 | -3 | -6
CCOc1ccccc1N1CCN(C(=O)CCNS(=O)(=O)c2ccccc2F)CC1 | 1 | -3 | 22 | 8 | -6 | -4
COc1cc(OC)cc(C(=O)NCC(=O)OCc2cc(=O)oc3cc(OC)ccc23)c1 | 18* | -1 | 15 | 9 | -7 | 3
CN1CCN(S(=O)(=O)c2ccc(Oc3ccc(F)c(Cl)c3)nc2)CC1 | 0 | -6 | -1 | 13 | -11 | 4
Cc1ccc(S(=O)(=O)N2CCN(c3ncnc4sccc34)CC2)cc1 | 14 | 1 | -15 | -9 | 30* | 16
SMILES | CHO-K1 Ca ag | CHRM1 agonist | CHO-K1 Ca PAM | CHRM1 PAM | M1 antag | CHO-K1 Ca antag
COc1ccc(CC2(CO)CCN(Cc3cnn(-c4ccccc4)c3)CC2)cc1 | 3 | -13 | 12 | 4 | -3 | -7
CCN(CC)c1ccc(C(=O)NNC(=O)CCNC(=O)c2ccccc2)cc1 | 1 | -2 | 22 | 12 | -11 | -7
Cn1c(=O)c([N+](=O)[O-])c(NCCCn2ccnc2)c2ccccc21 | 15* | 1 | 13 | 4 | -4 | 0
O=C1OC(N2C(=O)CC[C@H]2C(=O)NCC2CCCO2)c2ccccc21 (stereo not given in full) | 1 | -4 | 12 | 2 | 102* | 8
c1ccc(CCNCCOc2ccccc2)cc1 | 15* | 6 | 2 | 12 | -21 | 6
Cc1nn(C)c(Sc2ccccc2N)c1[N+](=O)[O-] | 3 | -6 | 22 | 7 | -1 | 3
Brc1ccc(C2=CC(c3cccs3)n3ncnc3N2)cc1 (stereo not given) | 33* | 28* | -10 | -13 | 18 | 2
CCOC(=O)C1CCCN(C(=O)c2sc3nc(-c4ccc(OC)cc4)cn3c2C)C1 (stereo not given) | 0 | 28* | 15 | -6 | -1 | -5
COc1ccc(C(=O)N/C(=C/c2ccc(Cl)cc2)C(=O)Nc2ccc(C(=O)O)cc2)cc1 | 0 | -2 | -32 | 2 | 1 | 25*
CCCCC(=O)/C=C/n1c(=S)oc2ccccc21 | 0 | -4 | 11 | 7 | -12 | -7
CC1=C(C(=O)N2CCCCCC2)CC(CC(=O)NCCN2CCOCC2)C(=O)N1CCCN1CCCC1=O (stereo not given) | 1 | nt | 9 | nt | nt | -8
O=C(COC(=O)COc1ccccc1)NCc1ccccc1 | 19* | -4 | 7 | 7 | -9 | 5
CCOC(=O)N1CCC(N(CCN(C)C)C(=S)Nc2ccc(F)c(Cl)c2)CC1 | 0 | -10 | -12 | -1 | 2 | 27*
COc1ccc(CC2SC(=Nc3ccc(F)cc3)NC2=O)cc1 (stereo not given) | 2 | -6 | 18 | 2 | 0 | -3
Cc1ccc(NC(=S)NC(=O)c2ccc(Br)o2)c(C)c1 | 19* | -12 | 3 | 11 | -7 | 9
Cn1c(CCNC(=O)c2ccccc2F)nnc1SCc1nc2ccccc2c(=O)[nH]1 | 0 | 4 | 13 | 30* | -46 | -31
CCCCN1C(=O)/C(=C/C=C2\Oc3ccccc3N2CC)SC1=S | 15* | 28* | 2 | -8 | 43* | 22
c1ccc(Nc2ncnc3sccc23)cc1 | 3 | -5 | 25 | 14 | -10 | -20
